Compounds with a hit are over-represented: about 11% of the library has one in this group of screens.
Insulin prom inh: TRM-6 insulin promoter activity inhibition | TRM-6 cells (human fetal islet line), insulin promoter-eGFP reporter, imaging; reporter expression induced with tamoxifen | inhibition, % at 2 µM | AID 1273 | hit rate 0.9% among 130,000;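 active = inhibition above the mean plus 3 SD, with well images judged a real hit on visual review, cut at about 60% in these data, passing the limit was not always enough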
L major viab: Leishmania major promastigote growth inhibition. Leishmania major promastigotes, resazurin fluorescence viability. inhibition, % at 10 µM. hit rate 9% among 200,000. AID 1063; in the data active = inhibition above about 50%;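 also: promastigotes grown with compound for 44 hours at 28 °C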
WT yeast gro inh: growth inhibition of WT yeast, mitochondrial fusion screen; AID 1362; hit rate 2.1% among 190,000; mitochondrial fusion phenotypic screen, WT strain; inhibition, % at 10 µM; in the data active = inhibition above about 58%; tested in S. cerevisiae
Autophagy HCS: alters autophagy in cells. MEF GFP-LC3 puncta imaging; test concentration mostly 10 µM. calls only at 10 µM (by protocol). hit rate 0.98% among 190,000;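 active = percentage of spot-positive cells more than 3 SD above its plate mean, without a fluorescence outlier flag or 80% toxicity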
Ins promoter up: MIN6 insulin promoter up-regulation. hit rate 0.3% among 190,000. z-score at 5 µM. MIN6 insulin promoter-GFP reporter, high-content imaging; stronger effect = higher value;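 active = z-score above 3 at 5 µM with at least 500 cells counted in the well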
Numbers stand for hits; . = inactive; / = no result shown; + = active, no number.

SMILES | Insulin prom inh | L major viab | WT yeast gro inh | Autophagy HCS | Ins promoter up
S=c1[nH]nc(-c2ccccn2)n1/N=C/c1ccc(Br)s1 | / | . | . | . | .
CC1(C)CC2CC(C)(CN2C(=O)c2ccc([N+](=O)[O-])cc2[N+](=O)[O-])C1 (centres undefined) | / | 52.1 | . | . | .
S=C(Nc1ccccc1)Nc1nc2ccccc2n1CCOc1ccc(Cl)cc1 | / | 66.4 | . | . | .
CN(C)S(=O)(=O)c1cc(NC(=O)CNCCN2CCOCC2)ccc1Cl | / | / | / | / | .
O=C(Nc1nc2ccccc2s1)c1ccc(OCC2CCCO2)cc1 (centres undefined) | . | . | . | . | .
O=C(CCN1CCCCC1)c1ccc2c(c1)OCO2 | . | . | . | . | .
COc1cc(NC(=S)NCCN2CCOCC2)cc(OC)c1 | 64.3 | . | . | + | .
Cc1ccc2nc(/C(C#N)=C/c3ccc(-c4cccc([N+](=O)[O-])c4)o3)[nH]c2c1 | / | . | . | + | .
CC(=O)N1CCc2c(sc(NC(=O)c3ccc4c(c3)OCCO4)c2C#N)C1 | . | 53.6 | . | . | .
COc1cc2cc(CN(Cc3cccs3)C(=S)Nc3ccc(C)cc3)c(=O)[nH]c2cc1OC | . | 97.9 | . | . | /
Fc1ccc(NC(=S)Nc2cccc3cnccc23)cc1 | . | . | . | . | /
O=c1[nH]cc(NCCNc2ncc(C(F)(F)F)cc2Cl)c(=O)[nH]1 | . | . | . | . | .
O=C(/C=C/c1cccc([N+](=O)[O-])c1)N1CCN(S(=O)(=O)c2cccs2)CC1 | . | 66 | . | . | .
COc1cc(OC)c(C2=NOC(C(=O)O)C2)cc1Cl (centres undefined) | . | . | . | . | .
Cn1c(C(=O)OC(C(=O)NC2CCCC2)c2cccnc2)cc2sccc21 (centres undefined) | . | 98 | . | . | /
CCOCCCNC(=O)C(c1ccc(OC)cc1)N(Cc1ccc2c(c1)OCO2)C(=O)c1ccccc1O (centres undefined) | / | . | . | . | .
Cc1nc2c(C)cccn2c1/C(O)=C1\C(=O)C(=O)N(CCN(C)C)C1c1ccccc1 (centres undefined) | / | / | / | / | .
CCNc1nc(NC(C)C)nc(NS(=O)(=O)c2ccc(N)cc2)n1 | . | . | . | . | .
Cc1cc(-n2nnc3ccccc32)nc2ccccc12 | . | . | . | . | /
CC(OC(=O)c1oc2ccccc2c1COc1ccccc1)C(=O)NC(N)=O (centres undefined) | / | . | . | + | .
CCC1CCCCN1C1Sc2ccc(C(=O)OC)cc2NC1=O (centres undefined) | / | 100 | . | . | .
c1ccc2[nH]c3cc4ncnc4cc3nc2c1 | . | 99 | . | . | .
OCCC1CN(Cc2cccn2-c2cccnc2)CCN1C1CCCCC1 (centres undefined) | / | . | . | . | .
O=C(Nc1nnc(-c2ccc3c(c2)CCCC3)o1)c1c(F)cccc1F | . | . | . | . | .
Cc1nn(-c2c(Cl)cc(Cl)cc2Cl)c(=O)c2ccccc12 | . | . | . | . | 3.4
SMILES | Insulin prom inh | L major viab | WT yeast gro inh | Autophagy HCS | Ins promoter up
CC(C)c1cc(C(=O)Nc2ccc3c(c2)OCO3)no1 | 80 | . | . | . | .
O=C(N/N=C/c1ccc(Cl)cc1)C1CC12CCC2 (centres undefined) | . | . | . | . | .
CC(OC(=O)c1nc(-c2ccccc2)n(-c2ccccc2)n1)C(=O)Nc1cc(Cl)cc(Cl)c1 (centres undefined) | / | . | . | . | .
C#CCn1cc(/C=N/NC(=O)COc2cccc3cccnc23)c2ccccc21 | . | 58 | . | . | .
Cc1cc(C)cc(NC(=O)C2CCN(S(=O)(=O)c3c(C)n[nH]c3C)CC2)c1 | / | . | . | . | .
Fc1ccc(Nc2ccnc(Nc3ccc(F)cc3)n2)cc1 | . | 95 | . | . | .
Cn1cnnc1SCC(=O)Nc1ccc(OCc2ccccc2)cc1 | . | . | . | . | .
CCOC(=O)c1c(NC(=O)/C=C/c2ccc(C)o2)sc(C)c1C | . | . | . | . | .
Cc1nn(-c2cc(C)c3ccccc3n2)c2c1C1C(C2)C1(C)C (centres undefined) | . | . | 63.5 | . | .
COc1ccc(/C=C/C(=O)OCC(=O)NCc2ccco2)cc1OC | . | . | . | . | .
CCn1c(SCC(=O)Nc2nc(-c3ccc(C)cc3)cs2)nnc1-c1ccccc1O | . | 100.3 | . | . | .
COCCNC(=O)C(c1ccc(C)o1)N(C(=O)c1snc(C(N)=O)c1N)c1cc(C)cc(C)c1 (centres undefined) | . | . | . | . | .
O=C(NCc1ccco1)c1cccc(NC(=O)c2ccco2)c1 | . | 79 | . | . | .
Cc1[nH]n(-c2ccccc2)c(=O)c1C(C[N+](=O)[O-])c1ccc(Br)cc1 (centres undefined) | . | 100 | . | . | .
C/C(=N\Nc1cccc2cccnc12)c1ccc(C)cc1 | / | . | 74 | . | .
Cc1nn(-c2cc(Cl)ccc2Cl)c(C)c1C(=O)O | / | . | . | . | .
C/C(CC(C)(C)C1CCCCC1)=N\NC(N)=S | . | 100 | . | . | .
C=C(C)Cn1c(C)cc(C)c(S(=O)(=O)c2ccc(C)cc2)c1=O | / | 68 | . | . | .
CC(C)Cn1c(N)c(C(=O)COC(=O)c2ccc(O)cc2)c(=O)n(C)c1=O | . | . | . | . | .
CCOc1cc(CNc2ccc(N(C)C)cc2)cc(Br)c1OCC(=O)NC(C)(C)C | . | 101 | . | . | .
O=C(CS(=O)Cc1ccccc1Cl)Nc1ccccc1Cl (centres undefined) | . | . | . | . | /
COc1ccc(CC2(CO)CCN(Cc3cnc(-c4ccccc4C)nc3)CC2)cc1 | / | . | . | . | /
COc1ccc(-c2nn(-c3ccccc3)cc2/C=N/N=C(N)N)cc1OC | . | . | . | . | .
COc1cc(C)ccc1OCCCCN1CC(C)OC(C)C1 (centres undefined) | . | 97 | . | . | /
CCN(CC)S(=O)(=O)c1cccc(-c2nnc(SCc3nc4ccccc4s3)o2)c1 | 87 | . | . | . | /
SMILES | Insulin prom inh | L major viab | WT yeast gro inh | Autophagy HCS | Ins promoter up
CC(C)CCN(CCC(C)C)C(CO)(CO)CO | / | . | . | . | /
Cc1ncsc1C(=O)NCc1ccc(N2CCCC2=O)cc1 | / | . | . | . | .
CC(=O)c1cccc(NC(=O)Cn2nc(-c3ccc(Cl)cc3)ccc2=O)c1 | / | . | . | . | .
O=C(Nc1ccc2c(c1)OCO2)c1noc2c1CCCCC2 | . | . | . | + | .
CCCNC(=O)c1cccc(Br)c1 | . | . | . | . | /
OC(COCC(F)(F)C(F)(F)C(F)(F)C(F)F)Cn1c2ccccc2c2ccccc21 (centres undefined) | . | 86.0 | 91.2 | . | .
C=CCNC(=O)C1CC2Cn3c(nc4cc5ccccc5cc43)C2N1C (centres undefined) | / | / | / | / | 4.4
Cc1ncsc1C(=O)N1N=C2/C(=C/c3ccc(N4CCOCC4)cc3)CCCC2C1c1ccc(N2CCOCC2)cc1 (centres undefined) | . | . | . | . | .
CCOc1ccc2oc(C(=O)OCC(=O)NC(=O)NC3CCCC3)c(C)c2c1 | / | . | . | . | .
CC1CN(CCCCOc2cccc(Oc3ccccc3)c2)CC(C)O1 (centres undefined) | / | . | . | . | .
CCc1nc(N)c(C#N)c(-c2ccccc2OC)c1C | . | . | . | . | .
O=C(NCc1cccnc1)c1ccc(NC(=O)c2ccco2)cc1 | 79 | . | . | . | .
CCNC(=S)Nc1cc(-c2ccc(Cl)cc2)[nH]n1 | / | . | . | . | .
Cc1ccc2oc(=O)c3cnn(CC(=O)N(CCN(C)C)Cc4ccco4)c3c2c1 | / | . | . | . | .
CN(C)C(=O)c1nnsc1Sc1ccc(Cl)cc1 | . | . | . | . | .
CC(=C1C(=O)c2ccccc2C1=O)N1CCN(C/C=C/c2ccccc2)CC1 | . | 83 | . | . | .
O=C(NCc1ccccc1)C1=C[C@@H](C2CC2)C[C@@H](OCCCCO)O1 | / | . | . | . | .
CN1CCC(N(C)C(=S)NCCc2ccccc2)CC1 | / | . | . | . | .
CC(C)c1ccc(N2CC(C)(C)C2=O)cc1 | . | . | . | . | .
c1ccc(Oc2cccc(OCCCCN3CCCC3)c2)cc1 | . | 99.1 | . | . | .
c1csc(C(c2nnnn2C2CCCC2)N2CCCC3(CCCCC3)C2)c1 (centres undefined) | . | . | 70 | . | .
O=C(c1cccs1)N(Cc1ccccn1)Cc1ccco1 | . | . | . | . | .
Cc1ccc(CSc2nc3c(c(SCC(=O)O)n2)CCCC3)cc1 | . | . | . | . | /

Screening results as filed in PubChem BioAssay.
